The whole screen tested about 200,000 compounds, of which about 860 (0.43%) were called active. This excerpt belongs to a sample that is enriched for actives. Unmarked numbers belong to inactive results. The call rests on the fitted dose curve; in most records, active means well fitted inhibition curve with a large enough effect; inconclusive means small, poorly fitted or top-dose-only effect; inactive means flat fitted curve, though single readings scatter.
Potency means the concentration at half of the fitted maximal effect.

In this assay the target is Cruzipain (Trypanosoma cruzi) (UniProt P25779). The assay can be described thus: qHTS Assay for Promiscuous and Specific Inhibitors of Cruzain (with detergent). Further: nearly all actives have a fitted effect of over 40% in size. To be noted: purified cruzain, Z-FR-AMC fluorescence, 0.01% Triton. As for the experimental part: Cruzain (3.4.22.51) is a cysteine protease from the tropical parasite Trypanosoma cruzi. Dual qHTS experiment was performed against the NCGC compound collection in order to 1) identify novel inhibitors of the enzyme and 2) profile the compound collection for promiscuous inhibitors operating via colloidal aggregation (by performing detergent-free and detergent-containing comparison screens). Cruzain was assayed by the use of fluorogenic coumarin-based substrate Z-FR-AMC: proteolytic cleavage releases AMC, whose fluorescence is measured at 360 nm excitation and 450 nm emission. Purified cruzain was supplied by the labs of Prof. James McKerrow and Brian Shoichet, UC San Francisco.
Sequence of Cruzipain (Trypanosoma cruzi) (P25779 123-467 limits assumed): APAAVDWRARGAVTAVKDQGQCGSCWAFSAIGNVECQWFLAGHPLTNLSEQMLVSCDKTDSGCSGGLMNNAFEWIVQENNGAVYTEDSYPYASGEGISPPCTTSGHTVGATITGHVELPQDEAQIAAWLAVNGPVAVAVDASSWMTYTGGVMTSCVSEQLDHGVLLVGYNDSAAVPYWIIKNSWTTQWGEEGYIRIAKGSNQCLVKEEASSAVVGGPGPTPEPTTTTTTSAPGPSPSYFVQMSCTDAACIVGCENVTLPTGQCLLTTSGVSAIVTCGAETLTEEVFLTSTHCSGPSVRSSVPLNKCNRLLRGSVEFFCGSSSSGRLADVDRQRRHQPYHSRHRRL
This assay had 0.01% Triton X-100 concentration. See also releated assay "qHTS Assay for Promiscuous and Specific Inhibitors of Cruzain (without detergent)" with 0.00005% Triton X-100.
See following references for additional details:
Assay Provider: Shoichet, Brian; University of California, San Fancisco
Screening Center PI: Austin, C.P.
Screening Center: NIH Chemical Genomics Center [NCGC]
Buffer: 100 mM Sodium Acetate, pH 5.5, 5 mM DTT, Triton X-100 concentration: 0.01%.
Buffer in columns 3 and 4 as negative control (no enzyme).
Substrate solution: 2 uM final concentration of Z-FR-AMC (catalog number I-1160, Bachem) dispensed throughout the plate.
Enzyme: 1.5 nM Cruzain final concentration in columns 1, 2, 5-48. Column 1 is neutral (100% activity). Column 2 contained titration of covalent inhibitor K11777, starting concentration 1 mM, then 1:2 dilution in duplicate).
Three uL of enzyme or buffer were dispensed to 1536-well Greiner black solid bottom plates. Compounds and controls (23 nL) were transferred via Kalypsys PinTool. The plates were incubated for 15 min at room temperature, and then 1 uL of substrate solution was added to start the reaction. The plates were immediately transferred to and read 4 times every 30 seconds for 2 min on ViewLux High-throughput CCD imager (Perkin-Elmer) using 360 nm excitation and 450 nm emission fluorescence protocol. The fluorescence intensity difference between the third and the first time points (time lapse of 60 seconds) was used to compute reaction progress.
For orientation: In qHTS, concentration-response curves come from the screen itself.
Take `Cc1cccn2c(=O)c3cc(C(=O)NC(C)c4ccccc4)c(=N)n(CCCO)c3nc12` (stereo not given): the max response, negative = inhibition was -22.8%.

For `Fc1ccc2[nH]c3c(N4CCSCC4)ncnc3c2c1`, the max response, negative = inhibition was -6.83%.

With `Clc1ccccc1CSc1nnc(-c2ccco2)c(-c2ccco2)n1`, the Potency was 25.1 µM (active).

With `CC(=O)NC1=NN(C(C)=O)C(C)(c2ccc(C)cc2)S1` (stereo not given), the max response, negative = inhibition was -0.836%.

For the compound `COc1ccc(Cl)cc1NC(=O)CNc1ccccc1F`, the max response, negative = inhibition was -7.98%.

As to `COc1ccc2c(Sc3ccc(C)cc3)c(C(=O)NC(C)c3ccccc3)[nH]c2c1` (stereo not given), the max response, negative = inhibition was -7.2%.

For the compound `O=C(CC(c1cccs1)N1Cc2ccccc2C1=O)Nc1ccc(F)cc1F` (stereo not given), the max response, negative = inhibition is -5.84%.

In the case of `CCCn1c(=N)c(C(=O)NCc2ccccc2)cc2c(=O)n3cccc(C)c3nc21`, the max response, negative = inhibition is -0.842%.

Turning to `COc1ccccc1NC(=O)CCC(=O)N1CC(C)Oc2ccc(C)cc21` (stereo not given), the max response, negative = inhibition was -2.9%.

With `CC(=O)c1ccc(NC(c2ccc(F)cc2)c2nnc(-c3ccccc3)o2)cc1` (stereo not given), the max response, negative = inhibition was -5.26%.

Consider `c1ccc2cc3c(NCCN4CCOCC4)ccnc3cc2c1`, for which the Potency is 28.2 µM (active).

In the case of `COc1ccc(C)cc1-n1nnnc1SCC(=O)c1cc(C)n(Cc2ccco2)c1C`, the max response, negative = inhibition was -1.61%.

As to `Cc1ccc2nc(/C(C#N)=C/c3ccc(-c4ccc(C(=O)OC(C)C)cc4)o3)[nH]c2c1`, the max response, negative = inhibition was -3.11%.

Take `Cc1cccc(NC(=O)/C(=C\c2ccco2)NC(=O)c2ccccc2)c1`: the max response, negative = inhibition is -5.18%.

As for `CCC(=O)N1CCc2cc(CNS(=O)(=O)c3ccc(Br)s3)ccc21`, the max response, negative = inhibition was -0.767%.

As for `COc1cccc(NC(=S)NCCCN2CCOCC2)c1`, the max response, negative = inhibition is -2.47%.

Regarding `CCOc1ccc(/C=N/NC(N)=S)cc1`, the max response, negative = inhibition was -18.1%.

As to `Cc1cc(-c2ccc(C)c(S(=O)(=O)N3c4ccccc4CC3C)c2)on1` (stereo not given), the max response, negative = inhibition was -1.84%.

Consider `COc1ccc2[nH]c3c(c2c1)CCN(C(=O)CCC1CCCC1)C3c1ccc(F)cc1` (stereo not given), for which the max response, negative = inhibition was 7.03%.

In the case of `Cc1ccc(C2C=C(c3ccc(Cl)cc3)Nc3nc(NC(=O)CCC(=O)O)nn32)cc1` (stereo not given), the max response, negative = inhibition is 0.942%.

`CCOc1ccc(-c2nonc2NC(=O)c2oc3ccc(C)cc3c2C)cc1OCC`: the max response, negative = inhibition was -1.93%.

`CCCCn1c(=N)c(S(=O)(=O)c2ccccc2)cc2c(=O)n3cccc(C)c3nc21`: the max response, negative = inhibition was 0.669%.

As for `CC(=O)c1cccc(Nc2ccc3cc(S(=O)(=O)N4CCC(C)CC4)ccc3n2)c1`, the max response, negative = inhibition is -2.76%.

Regarding `CCN1CCCC1CNc1ncnc2c1[nH]c1ccc(F)cc12` (stereo not given), the Potency was 25.1 µM (active).

In the case of `Nc1cc(=O)nc(SCc2ccccc2)n1Cc1ccco1`, the max response, negative = inhibition was -10.9%.

Take `Cc1cccc(C(=O)NCC(=O)OCC(=O)N2CC3(C)CC2CC(C)(C)C3)c1` (stereo not given): the Potency is 14.1 µM (active).

As for `CCCCn1c(CCCNC(=O)CC)nc2ccccc21`, the max response, negative = inhibition is -2.07%.

On to `Cc1ccc(-n2ncc3c(NCCCn4ccnc4)ncnc32)cc1Cl`, for which the max response, negative = inhibition was -0.0419%.

Take `COc1ccc(OCCCn2c(C)nc3cc(C)c(C)cc32)cc1`: the max response, negative = inhibition was -3.67%.

In the case of `CCCCCn1c(=O)[nH]c2cc(C(=O)Nc3ccc(F)cc3)ccc2c1=O`, the max response, negative = inhibition is -0.504%.

Regarding `Cc1cccc(CNC(=O)c2cnc3sc(N4CCCCC4)nn3c2=O)c1`, the max response, negative = inhibition was 3.23%.

As for `c1cncc(-c2nc(N3CCNCC3)c3ccccc3n2)c1`, the max response, negative = inhibition is -1.38%.

For the compound `Cc1nn(C(=O)c2c(F)cccc2F)c(C)c1S(=O)(=O)N1CCOCC1`, the max response, negative = inhibition is 0.43%.

Take `OCc1cnc(SCc2ccc(F)cc2)n1Cc1ccc(F)cc1`: the max response, negative = inhibition is -1.84%.

As to `CCn1c(=N)c(C(=O)NCCCOC)cc2c(=O)n3cccc(C)c3nc21`, the Potency was 31.6 µM (active).

For the compound `O=C(Nc1nnc(SCc2ccccc2)s1)c1ccco1`, the max response, negative = inhibition is 0.832%.

On to `COc1ccc(OC(C)C(=O)NCCc2nc3ccccc3[nH]2)cc1` (stereo not given), for which the max response, negative = inhibition is -6.04%.

As to `O=C1OC(/C=C/c2ccccc2)=NC/1=C/c1ccco1`, the Potency was 3.98 µM (active).

For the compound `Cc1cc2c(cc3c(SCc4cccc(Cl)c4)nnc(C)n32)o1`, the max response, negative = inhibition is -4.57%.

With `N=c1oc2ccccc2cc1C(=O)N/N=C/c1ccccc1`, the max response, negative = inhibition was -4.25%.

In the case of `Cc1ccccc1-c1nc(SCC(=O)N(C)c2ccccc2)c2c(=O)n(C)c(=O)n(C)c2n1`, the max response, negative = inhibition was 0.835%.

On to `CCOc1ccccc1NC(=O)CCn1cnnn1`, for which the max response, negative = inhibition is 2.1%.

On to `Cc1ccc(S(=O)(=O)NC(=O)COc2ccccc2C)cc1`, for which the max response, negative = inhibition is -0.523%.

Turning to `Cc1nnnn1/C(=C\c1ccccc1)C(=O)OCC(=O)N1CC2(C)CC1CC(C)(C)C2` (stereo not given), the max response, negative = inhibition is -0.133%.

`O=C(CCc1nc(CN2CCN(S(=O)(=O)c3ccc(Br)cc3)CC2)no1)N1CCCCC1`: the max response, negative = inhibition is -0.641%.

These data come from PubChem BioAssay AID1478 (National Center for Advancing Translational Sciences (NCATS), 2009).
